Bioassay records from PubChem.
Hits are enriched below; roughly 0.7% of the tested compounds scored in any of these assays.
Mtb hypoxia inh: reduces hypoxia-regulated biosensor signal in M. tuberculosis; M. tuberculosis hypoxia-regulated fluorescent reporter, fluorescence; fluorescence inhibition, % (concentration not given with the values); 300,000 tested, 0.1% active; in the data active = fluorescence inhibition mostly above about 23%, no sharp cut-off; inactive = mostly below about 17%
DUSP3 inh: DUSP3 (human) phosphatase inhibition | P51452 | recombinant VHR phosphatase, pNPP absorbance | inhibition, % at 13.3 µM | 290,000 tested, 0.52% active; in the data active = inhibition above about 50%
Target sequence (P51452 whole entry, looked up): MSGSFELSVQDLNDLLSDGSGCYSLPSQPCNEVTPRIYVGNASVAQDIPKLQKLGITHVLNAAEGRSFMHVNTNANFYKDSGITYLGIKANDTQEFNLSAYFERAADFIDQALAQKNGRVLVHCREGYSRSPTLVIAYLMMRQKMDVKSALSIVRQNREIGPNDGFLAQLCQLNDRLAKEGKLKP
SARS 3CLpro inh: SARS-CoV 3CLpro protease inhibition; 290,000 tested, 0.14% active; P0C6X7; AID 1706; inhibition, % at 6 µM; recombinant SARS-CoV 3CLpro, quenched FRET peptide cleavage; in the data active = inhibition above about 12%
FadD28 FP inh: M. tuberculosis FadD28 bisubstrate binding inhibition | AID 588549 | inhibition, % at 12.5 µM | 360,000 tested, 0.22% active | FadD28 bisubstrate probe binding, fluorescence polarization; in the data active = inhibition above about 8.5%, passing the limit was not always enough
BioA inh-1: inhibitors of Mycobacterium tuberculosis BioA enzyme; 360,000 tested, 0.096% active; inhibition, % at 9.99 µM; purified M. tuberculosis BioA enzyme, plate reader; in the data active = inhibition above about 40%
BioA inh-2: inhibitors of Mycobacterium tuberculosis BioA enzyme; shares compounds with BioA inh-1; max activity, %; 310 tested, under 10 active; purified BioA enzyme, plate reader, dose response;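 also: top concentration of the dilution series was 10 µM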
Target sequence (P9WQ81 whole entry, looked up): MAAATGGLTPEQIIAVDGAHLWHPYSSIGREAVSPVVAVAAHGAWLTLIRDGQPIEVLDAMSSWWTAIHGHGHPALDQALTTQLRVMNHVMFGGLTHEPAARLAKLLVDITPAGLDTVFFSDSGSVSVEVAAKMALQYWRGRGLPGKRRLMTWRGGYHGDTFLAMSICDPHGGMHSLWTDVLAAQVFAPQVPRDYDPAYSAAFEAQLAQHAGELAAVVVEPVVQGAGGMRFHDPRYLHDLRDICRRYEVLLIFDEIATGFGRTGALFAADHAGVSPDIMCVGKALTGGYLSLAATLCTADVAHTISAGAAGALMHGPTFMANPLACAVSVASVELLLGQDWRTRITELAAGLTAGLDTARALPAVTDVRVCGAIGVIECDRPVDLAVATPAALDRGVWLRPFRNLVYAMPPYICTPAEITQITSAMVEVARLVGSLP
HepG2 tox 2: kills HepG2 cells. shares compounds with BioA inh-1. HepG2 cytotoxicity, plate reader. max activity, %. 310 tested, under 10 active. AID 651898
3T3 cytotox 5: kills NIH3T3 cells; shares compounds with BioA inh-1; AID 651900; activity change, negative = cytotoxicity, % at 26 µM; NIH3T3 cytotoxicity, plate reader; 310 tested, under 10 active
Hits are given with their value; 0 = inactive; - = no result shown. Unless noted, no rule for the calls is given here.

SMILES | Mtb hypoxia inh | DUSP3 inh | SARS 3CLpro inh | FadD28 FP inh | BioA inh-1 | BioA inh-2 | HepG2 tox 2 | 3T3 cytotox 5
CC(C)C(NC(=O)c1ccccc1)C(=O)N1CCc2ccccc21 (centres undefined) | 0 | - | - | - | - | - | - | -
CC(=O)N1CCN(c2ccc([N+](=O)[O-])cc2C=C2C(=O)NC(=O)NC2=O)CC1 | 0 | 0 | 0 | 0 | 44 | 0 | 0 | 0
CCCCC=CC(NC(=O)c1ccc(-c2ccccc2)cc1)c1ccccc1 (centres undefined) | 0 | - | - | - | - | - | - | -
Cc1c(C)c2c(c(C)c1O)CC[C@@](C)(CCCC(C)CCCC(C)CCCC(C)C)O2 (some centres undefined) | 0 | - | - | - | - | - | - | -
O=C(Cc1ccccc1)N1CC[C@@H]2[C@H](CO)Nc3ccc(Br)cc3[C@@H]21 | - | - | - | - | 44 | 0 | 0 | 0
O=C(C1CCOCC1)N1CC[C@@H]2[C@H]1c1cc(Br)ccc1N[C@@H]2CO | - | - | - | - | 74 | 0 | 0 | 0
CC(=NNS(=O)(=O)c1c(C)cc(C)cc1C)c1ccncc1 | 0 | - | - | - | - | - | - | -
O=C(CSc1nc2c(c(=O)n1-c1ccccc1)SCC2)N1CCOCC1 | 0 | 0 | 0 | 0 | 88 | 0 | 0 | 0
CN1c2ccc(-c3ccccc3)cc2[C@H]2[C@H](CCN2C(=O)c2ccccc2F)[C@H]1CO | - | - | - | - | 46 | 0 | 0 | 0
O=C(NC1CC=CCC(CC(=O)N(CCO)Cc2ccccc2)C(=O)NC(Cc2ccccc2)COC1=O)OCC1c2ccccc2-c2ccccc21 (centres undefined) | 0 | - | - | - | - | - | - | -
NC(=O)CC1NC(=O)c2cc([N+](=O)[O-])cc(I)c2OCCC(C(N)=O)NC(=O)C2CCCN2C1=O (centres undefined) | 0 | - | - | - | - | - | - | -
Cc1ccc(C(=O)N2CCc3ccccc32)cc1 | 0 | 0 | 0 | 0 | 0 | - | - | -
COCCN1C(=O)c2ccc(C(=O)Nc3cccnc3)cc2C1=O | 0 | 0 | 0 | 0 | 59 | 0 | 0 | 0
COC(=O)C1=C(c2ccc(-c3ccccc3)c(F)c2)CC2CCC1N2C(=O)NCc1ccc(F)cc1 (centres undefined) | 0 | - | - | - | - | - | - | -
Cc1ccsc1C=NNC(=O)Cn1nc(C)c([N+](=O)[O-])c1C | 0 | - | - | - | - | - | - | -
C=CCOC(=O)C1=CC(c2ccc(C(F)(F)F)cc2)CC(OCCCCO)O1 (centres undefined) | 0 | - | - | - | - | - | - | -
O=C(Nc1ncc2c(n1)CC(c1ccco1)CC2=O)c1ccccc1 (centres undefined) | 0 | 0 | 0 | 0 | 60 | 0 | 0 | 0
CC1Cc2nc(SCC(=O)N3CCOCC3)n(-c3ccccc3)c(=O)c2S1 (centres undefined) | 0 | 0 | 0 | 0 | 63 | 0 | 0 | 0
COC(=O)C[C@H]1CC[C@@H]2[C@H](COC[C@@H](O)CN2C(=O)Nc2cccc(F)c2)O1 | - | - | - | - | 42 | 0 | 0 | 0
Cc1cc(C=NN2CCN(C)CC2)c(C)n1-c1ccc(Cl)cc1 | 0 | - | - | - | - | - | - | -
CCOC(=O)C1=C(c2ccccc2)N=c2sc(=Cc3cccc(O)c3)c(=O)n2C1c1cccs1 (centres undefined) | 0 | - | - | - | - | - | - | -
CC1CN(C(=O)Nc2ccc3snnc3c2)c2ccccc21 (centres undefined) | - | 0 | 0 | 0 | 63 | 0 | 0 | 0
CC(NC(=O)c1[nH]cnc1C(=O)Nc1ccc(CNC(=O)OC(C)(C)C)cc1)C(=O)OCc1ccccc1 (centres undefined) | 0 | - | - | - | - | - | - | -
CC(=O)N1CC[C@@H]2[C@@H](CO)N(C)c3ccc(-c4cccc(F)c4)cc3[C@@H]21 | - | - | - | - | 56 | 0 | 0 | 0
CNC(=O)C[C@H]1CC[C@@H]2[C@H](COC[C@@H](O)CN2C(=O)Nc2cccc(OC)c2)O1 | - | - | - | - | 77 | 0 | 0 | 0
SMILES | Mtb hypoxia inh | DUSP3 inh | SARS 3CLpro inh | FadD28 FP inh | BioA inh-1 | BioA inh-2 | HepG2 tox 2 | 3T3 cytotox 5
CN1C(=O)C2C(C3CC3)N3C(=O)CN(Cc4ccccc4)C(=O)[C@@]3(C)C2C1=O (some centres undefined) | 0 | - | - | - | - | - | - | -
COC(=O)C1CC1C(N)c1ccccc1 (centres undefined) | 0 | - | - | - | - | - | - | -
O=C(O)CSc1ncnc2scc(-c3ccc(Br)cc3)c12 | 0 | 0 | 0 | 0 | 45 | 0 | 0 | 0
CC(C)(C)c1cc(C(=O)Nc2cccnc2)cc(C(=O)Nc2cccnc2)c1 | 0 | 0 | 0 | 0 | 45 | 0 | 0 | 0
COc1ccc(-c2ccc3c(c2)[C@H]2[C@H](CCN2C(=O)Cc2cccnc2)[C@H](CO)N3C)cc1 | - | - | - | - | 43 | 0 | 0 | 0
O=C(CSc1nc2c(c(=O)n1-c1ccccc1)SCC2)N1CCN(c2ccccc2)CC1 | 0 | 0 | 0 | 0 | 47 | 0 | 0 | 0
CC(C)(C)OC(=O)[C@H](Cc1ccccc1)NC(=O)c1nc[nH]c1C(=O)N[C@@H](Cc1ccccc1)C(=O)OC(C)(C)C | - | 0 | - | 0 | 0 | - | - | -
C=CCC(CC(=O)N(CCO)Cc1ccccc1)C(=O)NC(COC(=O)C(CC=C)Cc1ccc(F)cc1)C(C)(C)C (centres undefined) | 0 | - | - | - | - | - | - | -
CC1CCC(=O)N(CCC(Sc2ccccc2)c2ccccc2)CC1 (centres undefined) | 0 | - | - | - | - | - | - | -
CCC1=C(OC(=O)N(CC)CC)N2C(=O)OC(=NCCc3c[nH]c4ccccc34)[C@]2(Cc2ccccc2)C2C1=CCC1C(=O)N(c3ccccc3)C(=O)C12 (some centres undefined) | 0 | - | - | - | - | - | - | -
O=C(O)CSC(C(=O)Nc1ccc(Br)cc1)c1ccc(Cl)cc1 (centres undefined) | 0 | 0 | 0 | 0 | - | - | - | -
CCN(CC)C(=O)c1[nH]cnc1C(=O)NC(C)C(=O)OC(C)(C)C (centres undefined) | 0 | - | - | - | - | - | - | -
CN1c2ccc(-c3cccc(F)c3)cc2[C@@H]2[C@@H](CCN2C(=O)c2ccncc2)[C@H]1CO | - | - | - | - | 50 | 0 | 0 | 0
CC(=O)c1ccc(NC(=O)CN2CCN(c3ccccc3)CC2)cc1 | 0 | 0 | 0 | 0 | 55 | 0 | 0 | 0
O=C(Nc1nccs1)[C@H]1[C@H](CO)[C@H]2Cn3c(ccc(-c4cccnc4)c3=O)[C@H]2N1CC1CCCC1 | - | - | - | - | 52 | 0 | 0 | 0
COCCn1nnnc1CN(CCc1ccccc1)Cc1cc2cc(OC)ccc2[nH]c1=O | 0 | - | 0 | 0 | - | - | - | -
O=C1/C(=C\c2cccc(O)c2O)SC(=S)N1Cc1ccccc1 | - | 0 | 0 | 0 | 0 | - | - | -
O=C(Nc1cccnc1)c1ccc(Cl)c(Cl)c1 | 0 | 0 | 0 | 0 | 60 | 0 | 0 | 0
CCC(=O)N1CC[C@@H]2[C@H]1c1cc(-c3cccc(F)c3)ccc1N(C)[C@H]2CO | - | - | - | - | 42 | 0 | 0 | 0
O=C(C1CCOCC1)N1CC[C@@H]2[C@H](CO)Nc3ccc(Br)cc3[C@@H]21 | - | - | - | - | 72 | 0 | 0 | 0
CC1CN(C(C)CO)C(=O)c2cc(NC(=O)Cn3cnnn3)ccc2OC1CN(C)CC1CCCCC1 (centres undefined) | 0 | - | - | - | - | - | - | -
CCOc1ccc(-n2c(SCC(N)=O)nc3c(c2=O)SCC3)cc1 | 0 | 0 | 0 | 0 | 41 | 0 | 0 | 0
CCNC(=O)[C@H]1[C@H](CO)[C@H]2Cn3c(ccc(-c4cccc(F)c4)c3=O)[C@H]2N1C(=O)Cc1cccnc1 | - | - | - | - | 42 | 0 | 0 | 0
O=C(C1=CC(C2CC2)CC(OCc2ccc(CO)cc2)O1)N1CCN(Cc2ccc3c(c2)OCO3)CC1 (centres undefined) | 0 | - | - | - | - | - | - | -
O=[N+]([O-])c1ccccc1/C=C/C=Nn1c(-c2ccco2)n[nH]c1=S | 0 | - | - | - | - | - | - | -
